In PubChem BioAssay (EPA / NIEHS):
Records with an inconclusive call do not appear. Calls of active or inactive are those of the source. The calls were made as follows, unless noted: active = hit-call score of the fitted dose curve at least 0.9, where 1 is the maximum; inconclusive = response in the unintended direction; inactive = score below 0.9.

Assays:
[1] = TOX21_p53_BLA_p2_viability: Viability Assessment in the Tox21 HCT-116 p53 Agonism Beta-lactamase Assay, Phase 2 (AID 2283591);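 also: actives lower the ATP signal meaning cytotoxicity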
In short: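 Cytotoxicity readout: CellTiter-Glo ATP luminescence, 30 min at room temperature, after the beta-lactamase read. Cells were HCT116 exposed 16 h at 37C to compounds pin-transferred at 217-fold dilution from DMSO stocks.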

[2] = target: Cellular tumor antigen p53 (Homo sapiens) (UniProt P04637); experiment: TOX21_p53_BLA_p2_ratio: Tox21 HCT-116 p53 Agonism Beta-lactamase Assay, Ratio, Phase 2 (AID 2283592)
Chain of Cellular tumor antigen p53 (Homo sapiens) (P04637 whole entry, looked up): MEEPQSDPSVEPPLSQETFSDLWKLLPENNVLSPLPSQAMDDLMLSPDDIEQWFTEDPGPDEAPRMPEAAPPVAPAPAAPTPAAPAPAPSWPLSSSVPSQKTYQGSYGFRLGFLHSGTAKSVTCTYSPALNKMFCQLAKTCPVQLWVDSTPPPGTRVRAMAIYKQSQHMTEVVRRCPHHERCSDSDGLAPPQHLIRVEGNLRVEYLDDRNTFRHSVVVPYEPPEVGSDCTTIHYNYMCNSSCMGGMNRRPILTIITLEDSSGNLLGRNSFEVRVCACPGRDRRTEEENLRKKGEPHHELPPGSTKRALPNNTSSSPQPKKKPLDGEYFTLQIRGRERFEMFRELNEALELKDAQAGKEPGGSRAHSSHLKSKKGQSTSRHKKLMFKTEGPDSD
In short: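 An inducible beta-lactamase reporter in HCT116 cells signals p53 pathway activation. After 16 h chemical exposure at 37C, cells load CCF4-AM substrate for 2 h at room temperature; activity is the cleaved/uncleaved emission ratio relative to DMSO.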

[3] = TOX21_p53_BLA_p3_viability: Viability Assessment in the Tox21 HCT-116 p53 Agonism Beta-lactamase Assay, Phase 3 (AID 2283593);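 also: cells exposed to compound for 16 h before reading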
In short: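 Cellular ATP was quantified by CellTiter-Glo luminescence, read after 30 min at room temperature. Beforehand, HCT116 cells (4000/well) received compound 5 h post-seeding, 217-fold diluted from DMSO, then incubated 16 h at 37C.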

[4] = TOX21_p53_BLA_p4_viability: Viability Assessment in the Tox21 HCT-116 p53 Agonism Beta-lactamase Assay, Phase 4 (AID 2283597);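 also: hits lower the luminescence signal meaning cytotoxicity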
In short: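 Compound exposure of HCT116 cells lasts 16 h at 37C, 5% CO2, with DMSO stocks diluted 217-fold. Cellular ATP is then quantified by CellTiter-Glo luminescence after 30 min at room temperature.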

[5] = target: Cellular tumor antigen p53 (Homo sapiens) (UniProt P04637); experiment: TOX21_p53_BLA_p5_ratio: Tox21 HCT-116 p53 Agonism Beta-lactamase Assay, Ratio, Phase 5 (AID 2283599)
In short: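 Beta-lactamase reporter ratio (blue 460 nm over green 530 nm, 405 nm excitation) after 2 h CCF4-AM loading, in HCT-116 cells exposed 16 h at 37 C to compounds pinned at 217-fold dilution. Increases relative to DMSO baseline scored.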

[6] = TOX21_p53_BLA_p5_viability: Viability Assessment in the Tox21 HCT-116 p53 Agonism Beta-lactamase Assay, Phase 5 (AID 2283600)
In short: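 Counter-readout for cytotoxicity: ATP-dependent luminescence from CellTiter-Glo, read in the beta-lactamase wells after 30 min at RT, following a 16 h compound exposure at 37C.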

[7] = target: Cellular tumor antigen p53 (Homo sapiens) (UniProt P04637); experiment: TOX21_p53_BLA_p4_ratio: Tox21 HCT-116 p53 Agonism Beta-lactamase Assay, Ratio, Phase 4 (AID 2283601)
In short: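 Signal is the blue/green (460nm/530nm) ratio of cleaved versus uncleaved CCF4-AM substrate, read after 2 h substrate loading. Cells were HCT116 carrying the p53-responsive beta-lactamase reporter, dosed 16 h at 37C, 5% CO2; CellTiter-Glo measured in parallel.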

[8] = target: Thyroid hormone receptor alpha (Rattus norvegicus) + Thyroid hormone receptor beta (Rattus norvegicus) (UniProt P18113+P63059); experiment: TOX21_TR_LUC_GH3_Antagonist_Followup: Tox21 GH3 Thyroid Hormone Receptor Antagonism Luciferase Follow-Up Assay (AID 2283942)
In short: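 Confirmatory qHTS, antagonist mode: T3 (1.0 nM final) + test cpd, 15 conc, 92 uM–5nM final, GH3 rat pituitary line, 24 h, 37C. Luc reporter, RLU vs DMSO.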

THRB (gene 7068) [9] = target: THRB (gene 7068) (UniProt P10828); experiment: TOX21_TRB_COA_Antagonist_Followup_ratio: Tox21 Thyroid Hormone Receptor beta Antagonism through Coactivator Recruitment Follow-Up Assay, Ratio (AID 2283967)
Chain of THRB (gene 7068) (P10828 whole entry, looked up, the tested form may be a part): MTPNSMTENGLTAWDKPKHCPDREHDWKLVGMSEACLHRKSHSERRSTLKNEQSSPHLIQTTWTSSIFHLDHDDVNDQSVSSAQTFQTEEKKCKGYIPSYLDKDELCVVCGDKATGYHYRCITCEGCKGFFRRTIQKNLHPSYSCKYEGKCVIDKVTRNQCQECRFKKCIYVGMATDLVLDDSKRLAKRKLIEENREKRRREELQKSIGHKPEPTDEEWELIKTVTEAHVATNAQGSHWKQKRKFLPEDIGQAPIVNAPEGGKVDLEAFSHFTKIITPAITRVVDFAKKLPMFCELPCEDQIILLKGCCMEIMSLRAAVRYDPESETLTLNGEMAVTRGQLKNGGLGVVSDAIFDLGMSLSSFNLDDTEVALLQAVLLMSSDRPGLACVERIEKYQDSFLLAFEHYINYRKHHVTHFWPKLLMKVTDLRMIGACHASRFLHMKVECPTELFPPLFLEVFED
In short: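 Test compound was incubated with 5.0 nM GST-TRβ LBD in 0.10% BSA. Then 200 nM fluorescein-SRC-2 peptide and 2 nM terbium anti-GST antibody were added. TR-FRET (520:495 nm) was measured and normalized to DMSO and T3 controls.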

[10] = TOX21_TR_RXR_BLA_Antagonist_Followup_viability: Viability Assessment in the Tox21 Thyroid Hormone Receptor beta Retinoid X Receptor alpha (RXRa) Antagonism Beta-lactamase (BLA) Follow-Up Assay (AID 2283979)
In short: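 Follow-up compounds (11 concentrations, triplicate) were incubated 16 h at 37C/5% CO2 with HEK293T RXRa-bla cells seeded at 2,500/well in charcoal-stripped-serum medium. ATP content by CellTiter-Glo luminescence gave viability; curves fitted in both directions against DMSO.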

[11] = CCTE_Harrill_HTTr_Viability_MCF7: CCTE's 6-hour Cell Viability Assessment for the High-Throughput Transcriptomics (HTTr) Platform, in MCF-7 cells cultured in DMEM + 10% fetal bovine serum, Harrill Lab (AID 2284010; active = hit-call score of the fitted dose curve at least 0.9, where 1 is the maximum; inactive = score below 0.9)
In short: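 MCF-7 cells in DMEM + 10% FBS, 384-well, exposed 6 h to an eight-point dilution series. Membrane integrity scored by high-content imaging of propidium iodide exclusion; bidirectional fit versus DMSO.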

[12] = CCTE_Harrill_HTTr_Apoptosis_MCF7: CCTE's 6-hour Apoptosis Assessment for the High-Throughput Transcriptomics (HTTr) Platform, in MCF-7 cells cultured in DMEM + 10% fetal bovine serum, Harrill Lab (AID 2284011; active = hit-call score of the fitted dose curve at least 0.9, where 1 is the maximum; inactive = score below 0.9)
In short: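 Cells are dosed with test chemicals at eight concentrations and imaged 6 hours later for caspase-3/7 activity using a green fluorogenic detection reagent. Activity is fitted in both directions against DMSO controls.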

[13] = CCTE_Harrill_HTTr_CellCount_MCF7: CCTE's Cell Proliferation Assessment for the High-Throughput Transcriptomics (HTTr) Platform, Harrill Lab (AID 2284012);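 also: cells exposed to compound for six hours; intended direction is loss of nuclei count meaning fewer cells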
In short: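 MCF7 cells exposed 6 hours to an eight-point dilution series; Hoechst-stained nuclei counted by high-content imaging. Bidirectional curve fitting against DMSO baseline.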

THRB (gene 7068) [14] = target: THRB (gene 7068) (UniProt P10828); experiment: TOX21_TRB_BLA_Antagonist_Followup_ratio: Tox21 Thyroid Hormone Receptor beta Antagonism Beta-lactamase (BLA) Follow-Up Assay, Ratio (AID 2283958)
In short: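 HEK293T cells with a GAL4-TRb LBD fusion and UAS-bla reporter, 3,000 cells/well in phenol red-free DMEM with 2% charcoal-stripped FBS. Exposed 18 h at 37C to 11 concentrations in triplicate; CCF4 460:530 nm ratio after 2 h, DMSO-referenced.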

[15] = TOX21_TRB_BLA_Antagonist_Followup_viability: Viability Assessment in the Tox21 Thyroid Hormone Receptor beta Antagonism Beta-lactamase (BLA) Follow-Up Assay (AID 2283961)
In short: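 Cytotoxicity is measured in parallel with the antagonist-mode TRβ beta-lactamase screen, using ATP-coupled luciferase luminescence. Engineered HEK293T cells are treated for 18 h with 11-point compound series in triplicate.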

Measured: AC50

CN(C)C/C=C(/c1ccc(Br)cc1)c1cccnc1
inactive: [1] | [2] | [3] | [4] | [5] | [6] | [7]

c1ccncc1
inactive: [1] | [2] | [3] | [4] | [5] | [6] | [7]

CCCC[P+](C)(CCCC)CCCC
inactive: [1] | [2] | [3] | [4] | [5] | [6] | [7]

c1ccc(CNCCNCc2ccccc2)cc1
inactive: [1] | [2] | [3] | [4] | [5] | [6] | [7]

COC(=O)C1=C(C)NC(C)=C(C(=O)O[C@@H]2CCCN(Cc3ccccc3)C2)[C@@H]1c1cccc([N+](=O)[O-])c1
inactive: [1] | [2] | [3] | [4] | [5] | [6] | [7]

Oc1ccc2c(c1)OCO2
inactive: [1] | [2] | [3] | [4] | [6] | [7]

NC(=O)COCCN1CCN(C(c2ccccc2)c2ccc(Cl)cc2)CC1 (stereo unspecified)
inactive: [1] | [2] | [3] | [4] | [6] | [7]

CC(=O)[C@H]1CC[C@H]2[C@@H]3C=CC4=CC(=O)CC[C@@]4(C)[C@@H]3CC[C@]12C
not listed: [11] | [12] | [13] | THRB (gene 7068) [14] | [15]
inactive: all other assays above

CCOC(C)(C)C
inactive: [1] | [2] | [3] | [4] | [6] | [7]

CC(C(O)c1ccccc1)N(C)CCOC(c1ccccc1)c1ccccc1 (stereo unspecified)
active: [4] 42.2 µM
inactive: [1] | [2] | [3] | [6]

CC(C)(Oc1ccc(C2CCCc3ccccc32)cc1)C(=O)O (stereo unspecified)
inactive: [1] | [2] | [3] | [4] | [6]

C=CCONC(CCC)=C1C(=O)CC(C)(C)C(C(=O)OC)=C1O
inactive: [1] | [2] | [3] | [4] | [5] | [7]

CCCCCCCCCCCCCCCBr
inactive: [1] | [2] | [3] | [4] | [6]

CCN(CC)CCNC(=O)c1ccc(NS(C)(=O)=O)cc1
inactive: [1] | [2] | [3] | [4] | [6]

CC(C)Cc1ccc(CC(=O)O)cc1
inactive: [1] | [2] | [3] | [4] | [5] | [7]

CCN1CCC[C@H]1CNC(=O)c1cc(S(N)(=O)=O)ccc1OC
inactive: [1] | [2] | [3] | [4] | [6] | [7]

O=C(Nc1ccccc1)Nc1ccccc1
inactive: [1] | [2] | [3] | [4] | [6]

CCN(CC)Cc1cc(Nc2ccnc3cc(Cl)ccc23)ccc1O
inactive: [1] | [2] | [3] | [4] | [6] | [7]

CNCC(O)c1ccc(OC(=O)C(C)(C)C)c(OC(=O)C(C)(C)C)c1 (stereo unspecified)
inactive: [1] | [2] | [3] | [4] | [6] | [7]

O=C(CCCN1CCC(C(=O)c2ccc(F)cc2)CC1)c1ccc(F)cc1
inactive: [1] | [2] | [3] | [4] | [6] | [7]

Cc1c(O)c(=O)ccn1C
inactive: [1] | [2] | [3] | [4] | [5] | [7]

CC(=O)Nc1cccc(O)c1
inactive: [1] | [2] | [3] | [4] | [5] | [7]

CC1Cc2ccccc2N1NC(=O)c1ccc(Cl)c(S(N)(=O)=O)c1 (stereo unspecified)
not listed: [8] | THRB (gene 7068) [9] | [10] | THRB (gene 7068) [14] | [15]
inactive: all other assays above

O=[N+]([O-])c1ccc(CCO)cc1
inactive: [1] | [2] | [3] | [4] | [5] | [7]

O=C(O)c1ccc2cc(O)ccc2c1
inactive: [1] | [2] | [3] | [4] | [5] | [7]

O=C(c1ccccc1)c1ccc2n1CCC2C(=O)O (stereo unspecified)
active: [7] 43.6 µM
inactive: [1] | [2] | [3] | [4] | [5]

C=C[C@]1(C)C[C@@H](OC(=O)CSCCN(CC)CC)[C@]2(C)[C@H](C)CC[C@]3(CCC(=O)[C@H]32)[C@@H](C)[C@@H]1O
inactive: [1] | [2] | [3] | [4] | [6]

Cc1c(Nc2ncccc2C(=O)O)cccc1C(F)(F)F
not listed: [11] | [12] | [13]
inactive: all other assays above
